# Screens: PubChem BioAssay, National Center for Advancing Translational Sciences (NCATS)
# Sampled rows, rich in hits. Any-hit rate of the full collection: about 1.5%.
# PI5P4Ka inh: blocks human PI5P4K alpha kinase activity; P48426; PI5P4Kalpha enzyme, ADP-Glo luminescence, 60 min; stronger effect = lower value; max response, %; 330,000 compounds, 1.2% hits; AID 652105; active means max response of -50% or lower; inconclusive means between -30% and -50%; inactive means -30% or higher; further: value at the top dose of about 77 µM; on the % scale 0 is the no-effect control and ±100 the full control effect
# Target sequence (P48426 whole entry, looked up): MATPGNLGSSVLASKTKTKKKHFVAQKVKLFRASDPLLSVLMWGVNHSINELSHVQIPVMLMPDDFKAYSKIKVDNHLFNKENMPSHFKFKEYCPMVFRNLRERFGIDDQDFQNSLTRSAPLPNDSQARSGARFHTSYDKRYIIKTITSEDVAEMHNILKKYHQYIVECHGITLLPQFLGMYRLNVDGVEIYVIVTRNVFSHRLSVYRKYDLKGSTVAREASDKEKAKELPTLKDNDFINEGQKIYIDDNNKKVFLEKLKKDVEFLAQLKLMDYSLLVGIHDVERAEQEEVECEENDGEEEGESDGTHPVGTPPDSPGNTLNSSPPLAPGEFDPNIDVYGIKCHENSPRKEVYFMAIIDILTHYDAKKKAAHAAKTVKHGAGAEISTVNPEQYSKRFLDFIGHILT
#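 Single end-point luminescence (ADP-Glo) quantified ADP from PI5P4Kalpha turnover; ATP 5 microM final, 1 h at RT, 0.1% CHAPS and 0.28 mM EGTA in HEPES pH 7.4.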
# Tb PGK inh: inhibitors of T. brucei phosphoglycerate kinase; P07378; PGK/GAPDH coupled, Kinase-Glo luminescence, 60 min; 380,000 compounds, 0.043% hits; AID 602233; Potency, µM (series often up to 57.5 µM), for inactives: top-dose activity change, negative = inhibition, most hits filed as inhibitors; further: potency means the concentration at half of the fitted maximal effect; on the % scale 0 is the no-effect control and ±100 the full control effect; nearly all actives have a fitted effect of over 60% in size
#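 Luminescent ATP detection (Kinase-Glo Plus) follows a 60-minute room-temperature incubation, with wells lacking PGK as controls. Buffer: 100 mM TEA (pH 7.6), 5 mM MgCl2, 0.01% Tween-20. Coupling enzyme GAPDH (100 nM final) supplies unstable 1,3-BPG in-well.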
# TDP1 inh: TDP1 (human) enzyme inhibition. recombinant TDP1, AlphaScreen DNA substrate cleavage. Q9NUW8. 350,000 compounds, 0.28% hits. Potency, µM (series often up to 130 µM), without a hit: top-dose activity change, negative = inhibition, most hits filed as inhibitors; further: potency means the concentration at half of the fitted maximal effect; on the % scale 0 is the no-effect control and ±100 the full control effect; nearly all actives have a fitted effect of over 40% in size
#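 Tdp1 1 nM final; 15 min RT w/ cpd; substrate 15 nM, 5 min; beads 10 ug/ml, 10 min; AlphaScreen read. Neg ctrl: no enzyme.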
# Tb PFK inh: T. brucei PFK enzyme inhibition. T. brucei PFK, ADP-Glo luminescence. Potency, µM (top dose mostly 57.5 µM), for inactives: at the top dose activity, negative = inhibition, hits mostly inhibitors. 330,000 compounds, 0.17% hits. AID 485367;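 further: potency means the concentration at half of the fitted maximal effect; 0% = uninhibited 1x PFK enzyme wells and -100% = no-enzyme wells; nearly all actives have a fitted effect of over 60% in size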
#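 Activity is normalized to no-enzyme wells (full inhibition) and 1.25 nM enzyme wells (no inhibition). Reaction: 0.5 mM F6P, 0.1 mM ATP, 45 min RT, ADP-Glo luminescence; concentration-response curves fitted and classed by quality.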
# FEN1 inh-1: blocks human flap endonuclease 1 | P39748 | Recombinant FEN1 flap cleavage, fluorescence, 15 min | Potency, µM (top dose mostly 114 µM), inactives show top-dose activity change, negative = inhibition, hits mostly inhibitors | 390,000 compounds, 0.35% hits | AID 588795; further: potency means the concentration at half of the fitted maximal effect; on the % scale 0 is the no-effect control and ±100 the full control effect; nearly all actives have a fitted effect of over 65% in size
# Target sequence (P39748 whole entry, looked up): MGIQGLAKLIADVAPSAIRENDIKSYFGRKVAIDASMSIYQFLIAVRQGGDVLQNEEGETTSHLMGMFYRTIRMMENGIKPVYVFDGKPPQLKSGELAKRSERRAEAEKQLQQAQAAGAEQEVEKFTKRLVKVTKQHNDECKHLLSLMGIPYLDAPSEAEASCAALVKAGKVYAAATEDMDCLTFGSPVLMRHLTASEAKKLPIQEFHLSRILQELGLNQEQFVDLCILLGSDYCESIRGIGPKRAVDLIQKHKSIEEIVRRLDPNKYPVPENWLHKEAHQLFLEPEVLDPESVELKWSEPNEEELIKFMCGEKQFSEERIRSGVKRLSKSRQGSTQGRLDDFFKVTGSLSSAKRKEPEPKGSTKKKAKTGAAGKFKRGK
#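 In this screen, 50 nM flap DNA substrate was added to 10 nM FEN1 pretreated with compound for 15 min at room temperature; cleavage was followed with reads at 0 and 15 min, and Hill fitting gave concentration–response parameters.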
# WRN helicase inh-1: inhibitors of human WRN helicase | Potency, µM (series often up to 114 µM), without a hit: at the top dose activity change, negative = inhibition, most hits filed as inhibitors | AID 651768 | 360,000 compounds, 0.46% hits | WRN helicase unwinding, fluorescent forked duplex, kinetic; further: potency means the concentration at half of the fitted maximal effect; on the % scale 0 is the no-effect control and ±100 the full control effect; nearly all actives have a fitted effect of over 55% in size
#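 Enzyme (20 nM final) and test compound sit together 15 min at room temperature before substrate addition. Substrate is a single-forked duplex oligonucleotide (100 nM) labelled with fluorophore and quencher, with 2 mM ATP; helicase unwinding raises red fluorescence, read kinetically.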
# FEN1 inh-2: confirmation of human FEN1 inhibitors; shares compounds with FEN1 inh-1; FEN1 flap cleavage, TAMRA/BHQ2 fluorogenic DNA substrate; Potency, µM, hits mostly inhibitors; 880 compounds, 79% hits; AID 720498; further: potency means the concentration at half of the fitted maximal effect; nearly all actives have a fitted effect of over 60% in size
# WRN helicase inh-2: WRN helicase inhibition, cherry-pick retest; 610 compounds, 63% hits; AID 720497; WRN helicase DNA unwinding, fluorescence kinetic; Potency, µM (doses to about 57.1 µM), for the others: at the top dose activity, negative = inhibition, hits mostly inhibitors; shares compounds with WRN helicase inh-1; further: potency means the concentration at half of the fitted maximal effect; nearly all actives have a fitted effect of over 65% in size
# TO DNA binding: DNA binding via thiazole orange displacement; shares compounds with WRN helicase inh-1; thiazole orange DNA binding displacement, fluorescence; Potency, µM (series often up to 57.1 µM), for the others: at the highest dose activity change, negative = inhibition, usual class: inhibitors; 610 compounds, 10% hits;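 further: drop in dye fluorescence marks compound binding to DNA; potency means the concentration at half of the fitted maximal effect; on the % scale 0 is the no-effect control and ±100 the full control effect; nearly all actives have a fitted effect of over 60% in size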
# BLM counter: blocks human BLM helicase in WRN counterscreen; Recombinant BLM helicase DNA unwinding, red fluorescence; Potency, µM (doses to about 57.1 µM), for the others: at the top dose activity change, negative = inhibition, most hits filed as inhibitors; shares compounds with WRN helicase inh-1; 610 compounds, 60% hits; further: potency means the concentration at half of the fitted maximal effect; nearly all actives have a fitted effect of over 60% in size
# Active calls of the source: *; i = inactive; ? = inconclusive; / = not tested or not shown; [ ] = another dose, or the depositor's remark. Unless noted, the call rests on the fitted dose curve; in most records, active means well fitted curve in the direction sought with a large enough effect; inconclusive means small, poorly fitted or top-dose-only effect, or another doubt; inactive means no such curve, though single readings can be large; an effect the other way counts as inactive or inconclusive.
SMILES,PI5P4Ka inh,Tb PGK inh,TDP1 inh,Tb PFK inh,FEN1 inh-1,WRN helicase inh-1,FEN1 inh-2,WRN helicase inh-2,TO DNA binding,BLM counter
COc1ccc(-c2c(-c3cc(OC)cc(OC)c3)n(C)c3ccc(-c4ccc(OC)cc4F)cc23)cc1,2.4,0.8%,1.9%,-1.1%,9.6%,-6.3%,/,/,/,/
Cc1ccc(NS(=O)(=O)c2ccc3c(c2)N(C)C(=O)CO3)cc1C,/,/,0.7%,/,/,/,/,/,/,/
COc1cc(C=NNc2ccc(S(=O)(=O)Nc3ccccc3C(=O)O)cc2[N+](=O)[O-])ccc1O,-68.8*,-12.1%,-0.4%,?,44.7µM*,79.4µM*,60.1*,24.1µM*,24.1µM*,27.1µM*
O=C(NN1C(=O)/C(=C/C=C/c2ccco2)SC1=S)c1ccccc1O,-78.5*,?,/,-22.7%,11.2µM*,10µM*,26.9*,3.04µM*,?,8.57µM*
CC[n+]1c(/C=C/C=C/N(C(C)=O)c2ccccc2)sc2cc(OC)ccc21,-54.0*,-12.7%,5.5%,-0.5%,50.1µM*,?,42.6*,24.1µM*,426.0%,21.5µM*
CC(=O)Nc1cccc(Oc2ncnc3scc(-c4ccccc4)c23)c1,1.1,6.9%,2.7%,4.1%,3.9%,-3.0%,/,/,/,/
COc1ccc2c(c1)C(=O)CC2,/,/,/,/,-4.0%,/,/,/,/,/
O=C(O)CC(C(=O)O)N1C(=O)/C(=C/c2ccc(-c3nc4ccccc4s3)o2)SC1=S (centres undefined),-10.6,25.1µM*,/,?,35.5µM*,28.2µM*,60.1*,21.5µM*,150.9%,-13.9%
O=C(O)c1ccccc1NS(=O)(=O)c1ccc(N/N=C/c2cccc(O)c2O)c([N+](=O)[O-])c1,?,8.91µM*,/,/,39.8µM*,20µM*,47.8*,19.2µM*,27.1µM*,6.07µM*
Cc1ccc(N2C(=O)c3ccccc3C2=O)c(C)c1,/,/,2.9%,/,/,/,/,/,/,/
CN(C)CCNc1ccc(CO)c2sc3ccc(O)cc3c(=O)c12,7.4,-9.6%,/,/,22.4µM*,?,16.9*,24.1µM*,21.5µM*,?
CC1=C(C(=O)OCc2ccccc2)C(c2ccccc2Cl)NC(=O)N1CCCCCC(=O)O (centres undefined),-7.0,-4.3%,/,2.8%,-1.8%,-2.8%,/,/,/,/
COc1ccc(-c2nn(C)c3sc(C(=O)Nc4cc(OC)c(OC)c(OC)c4)cc23)cc1OC,/,7.1%,11.6%,/,10µM*,/,7.57*,9.61µM*,?,10.8µM*
COc1ccc(-c2oc3ncnc(NCCCN(C)C)c3c2-c2ccc(OC)cc2)cc1,-3.3,-9.5%,/,-3.3%,?,-11.8%[11.6 µM],?,/,/,/
Nc1nonc1-c1nc2ccccc2n1CC(=O)N/N=C/c1ccc(-c2cccc(C(=O)O)c2)o1,-59.5*,?,14.1µM*,-22.0%,44.7µM*,39.8µM*,37.9*,24.1µM*,?,24.1µM*
Cc1ccc(S(=O)(=O)Nc2cc(C(=O)O)ccc2N2CCCCC2)cc1,/,-0.1%,2.2%,-14.0%,-13.3%,-5.0%,/,/,/,/
CN(C)CCCNc1cc(N2CCN(C3CCCCC3)CC2)c2noc3c2c1C(=O)c1ccccc1-3,/,i,11.5%,/,11.2µM*,/,30.1*,24.1µM*,212.8%,42.9µM*
O=[N+]([O-])c1ccc(-c2cc3ccccc3[nH]2)cc1,/,/,/,/,6.7%,/,/,/,/,/
O=C(O)c1ccc(S(=O)(=O)/N=C2\C=C(Nc3ccccc3F)C(=O)c3ccccc32)cc1,?,?,12.3%,4.5%,44.7µM*,39.8µM*,?,?,-25.7%,?
Nc1cccc(S(=O)(=O)N2CCN(S(=O)(=O)c3c(F)cccc3F)CC2)c1,/,/,1.2%,/,/,/,/,/,/,/
COc1cccc2c1C(=O)c1c(O)c3c(c(O)c1C2=O)CC(O)(C(=O)CO)CC3OC1CC(N(C)C)C(O)C(C)O1 (centres undefined),-0.5,-14.2%,/,/,17.8µM*,2.99µM*,33.8*,17.1µM*,170.9%,27.1µM*
O=C(O)c1ccc2c(c1)C(=O)N(Cc1ccco1)C2=O,-69.3*,-2.4%,/,0.8%,-3.1%,-33.8%,/,/,/,/
O=C(CSc1nc2ccccc2n1CCc1ccccc1)c1ccc(O)c(O)c1,-88.7*,7.94µM*,/,-24.4%,56.2µM*,7.94µM*,67.5*,6.81µM*,17.1µM*,1.52µM*
COc1ccc(S(=O)(=O)N2CCCCC2)cc1NC(=O)c1cncc(Br)c1,2.7,-0.7%,-1.9%[56.1 µM],0.0%,-5.8%,3.8%,/,/,/,/
O=C(COC(=O)c1ccccc1)Nc1ccc2[nH]c(=O)[nH]c2c1,-5.8,-0.2%,/,?,-5.1%,-12.9%,/,/,/,/
SMILES,PI5P4Ka inh,Tb PGK inh,TDP1 inh,Tb PFK inh,FEN1 inh-1,WRN helicase inh-1,FEN1 inh-2,WRN helicase inh-2,TO DNA binding,BLM counter
Cc1ccc2c(c1)c(/C=C/c1cc[n+](C)cc1)c(C)n2C,3.1,i,/,0.7%,?,39.8µM*,33.8*,21.5µM*,i,-19.1%
CN(C)CCCNC(=O)c1cc2sc3ccccc3c2s1,10.2,-0.4%,7.7%,0.0%,-12.2%,38.5%,/,/,/,/
COc1ccc(-c2nc3c(c4c2C[C@H](c2ccccc2)OC4)CN(C(=O)Cc2cccs2)CC3)c(C)c1,/,/,11.3%[12.3 µM],/,/,/,/,/,/,/
Nc1cc(=O)[nH]c(=S)[nH]1,/,/,/,/,-14.8%,/,/,/,/,/
O=C(O)c1cccc(-n2cccc2/C=C2/NC(=O)N(c3ccc(Cl)cc3)C2=O)c1,-98.0*,3.16µM*,0.0398µM*,?,20µM*,3.16µM*,21.3*,1.36µM*,?,0.171µM*
CN(C)CCCN1C(=O)c2cccc3c([N+](=O)[O-])ccc(c23)C1=O,-4.7,-0.5%,3.2%,1.6%,50.1µM*,-18.8%,33.8*,/,/,/
Cc1ccc(NS(=O)(=O)c2ccc3c(ccn3C)c2)cc1C,/,/,0.1%,/,/,/,/,/,/,/
Cc1ccc(Cl)cc1NC(=O)CN1C(=O)C(C)(C)c2cc(S(=O)(=O)N3CCCCC3)ccc21,/,i,3.3%,/,6.4%,/,/,/,/,/
